Source: PubChem BioAssay (NCI)
About 79,000 compounds went through this panel and 15% of them were active in at least one assay; those are over-represented in the sample as a whole. The source made the active and inactive calls. No stated cut-off is given here; in the data, active means growth inhibition above about 70%; inactive means the rest.

Tests used:
[1] = NCI Yeast Anticancer Drug Screen. Data for the rad52 strain (AID 147);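 further: 0% = growth of vehicle-treated control cultures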; settings: S. cerevisiae rad52 mutant growth inhibition, hits give high values
Outline: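 Yeast strain carrying a DNA damage repair alteration was exposed to test compounds. Growth inhibition was measured relative to vehicle-treated controls.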

[2] = NCI Yeast Anticancer Drug Screen. Data for the wt1 strain (AID 149);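 further: 0% = growth of vehicle-treated wt1 cultures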; settings: S. cerevisiae wt1 strain (SPY 50644) growth inhibition, hits give high values
Outline: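 Readout: yeast growth inhibition, normalised to vehicle controls, in the wt1 strain exposed to test compounds.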

[3] = NCI Yeast Anticancer Drug Screen. Data for the rad50EPP+ strain (AID 151);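 further: 0% = growth of vehicle-treated control cultures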; settings: S. cerevisiae rad50 mutant strain, hits give high values
Outline: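 Yeast strain carrying rad50 alteration (rad50EPP+) exposed to compounds; growth inhibition measured relative to vehicle-treated controls.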

[4] = NCI Yeast Anticancer Drug Screen. Data for the rad50 strain (AID 155);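 further: 0% = growth of vehicle-only cultures of the same strain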; settings: S. cerevisiae rad50 strain growth inhibition, hits give high values
Outline: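 Compounds were tested on a yeast strain with an engineered DNA damage repair alteration; the reported value is growth inhibition normalised to vehicle treatment.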

[5] = NCI Yeast Anticancer Drug Screen. Data for the mec2-1 strain (AID 157); settings: S. cerevisiae mec2-1 strain, hits give high values
Outline: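 mec2-1 yeast strain, carrying an alteration in DNA damage repair or cell cycle control, was exposed to compounds; growth inhibition was measured relative to vehicle-treated controls.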

[6] = NCI Yeast Anticancer Drug Screen. Data for the rad14 strain (AID 159);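 further: 0% = growth of vehicle-treated control cultures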; settings: S. cerevisiae rad14 strain growth inhibition, hits give high values
Outline: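 Compound-treated yeast with a defined DNA-repair lesion; growth inhibition normalised to vehicle-treated cultures.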

[7] = NCI Yeast Anticancer Drug Screen. Data for the sgs1 mgt1 strain (AID 161);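 further: 0% = growth of cultures given vehicle only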; settings: S. cerevisiae sgs1 mgt1 strain, hits give high values
Outline: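 This yeast growth screen uses a strain with defined DNA-repair lesions; compound-treated growth is compared with vehicle-treated growth.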

[8] = NCI Yeast Anticancer Drug Screen. Data for the CLN2oe strain (AID 163);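 further: 0% = growth of vehicle-only control cultures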; settings: S. cerevisiae CLN2oe strain, hits give high values
Outline: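 Yeast cells carrying a defined cell-cycle control alteration were exposed to test compounds. Growth inhibition was scored against vehicle-treated control cultures.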

[9] = NCI Yeast Anticancer Drug Screen. Data for the cln2 rad14 strain (AID 165);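 further: 0% = growth equal to vehicle treated cultures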; settings: S. cerevisiae cln2 rad14 strain, hits give high values
Outline: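 Yeast carrying cln2 and rad14 alterations (cell cycle control and DNA damage repair) were exposed to compounds. Growth inhibition was measured against vehicle-treated controls.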

[10] = NCI Yeast Anticancer Drug Screen. Data for the bub3 strain (AID 167); settings: S. cerevisiae bub3 mutant strain, hits give high values
Outline: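 Growth of a checkpoint-deficient yeast mutant is measured after compound exposure. Values represent inhibition relative to vehicle.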

[11] = NCI Yeast Anticancer Drug Screen. Data for the wt2 strain (AID 169);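 further: 0% = growth of vehicle-treated yeast cultures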; settings: S. cerevisiae wt2 strain growth inhibition, hits give high values
Outline: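 Yeast cells were exposed to test compounds, and growth inhibition was measured relative to vehicle-treated controls.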

[12] = NCI Yeast Anticancer Drug Screen. Data for the mlh1 strain (AID 171);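 further: 0% = growth of vehicle-treated control cultures of the same strain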; settings: S. cerevisiae mlh1 strain growth inhibition, hits give high values
Outline: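 Yeast carrying a defined genetic alteration in DNA damage repair or cell cycle control were exposed to test compounds. Growth inhibition was measured relative to vehicle-treated controls.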

[13] = NCI Yeast Anticancer Drug Screen. Data for the sgs1 strain (AID 173);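 further: 0% = growth of vehicle-only control cultures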; settings: S. cerevisiae sgs1 mutant, hits give high values
Outline: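 Yeast mutant strains carrying defined defects in DNA damage repair or cell cycle control were exposed to test compounds. Growth inhibition was scored against vehicle-treated controls.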

[14] = NCI Yeast Anticancer Drug Screen. Data for the mlh1 rad18 strain (AID 175); settings: S. cerevisiae mlh1 rad18 strain growth inhibition, hits give high values
Outline: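 Growth inhibition of the yeast strain was measured after compound exposure and expressed relative to vehicle-treated controls. The strain carries defined defects in DNA damage repair.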

[15] = NCI Yeast Anticancer Drug Screen. Data for the rad18 strain (AID 177); settings: S. cerevisiae rad18 mutant growth inhibition, hits give high values
Outline: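 Yeast carrying a defined DNA damage repair alteration were exposed to compounds. Growth inhibition was expressed relative to vehicle-treated controls.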

[16] = at 5.0 µM (retest, dose inferred, filed as 0.5)
[17] = at 50.0 µM (retest, dose inferred, filed as 5.0)

Measured: growth inhibition

C/C=C/[P+](c1ccccc1)(c1ccccc1)c1ccccc1
inactive: [1]; at 1.2 µM 49% | [1]; at 3.7 µM 62% | [2]; at 1.2 µM 31% | [2]; at 3.7 µM 42% | [2]; at 11.0 µM 54% | [2]; at 33.0 µM 61% | [3]; at 1.2 µM 13% | [3]; at 3.7 µM 2% | [3]; at 11.0 µM -4% | [3]; at 33.0 µM 0% | [3]; at 100.0 µM 16% | [4]; at 1.2 µM 50% | [4]; at 3.7 µM 67% | [4]; [16] 48% | [5]; at 1.2 µM 21% | [5]; at 3.7 µM 44% | [5]; [16] 33% | [5]; at 11.0 µM 54% | [5]; at 33.0 µM 64% | [5]; [17] 63% | [6]; at 1.2 µM 30% | [6]; at 3.7 µM 27% | [6]; at 11.0 µM 28% | [6]; at 33.0 µM 63% | [7]; [16] 20% | [8]; at 1.2 µM 16% | [8]; at 3.7 µM 13% | [8]; at 11.0 µM 29% | [8]; at 33.0 µM 30% | [9]; [16] 9% | [9]; [17] 16% | [9]; at 50.0 µM 52.6% | [10]; at 1.2 µM 15% | [10]; at 3.7 µM 29% | [10]; [16] 25% | [10]; at 11.0 µM 49% | [10]; at 33.0 µM 67% | [11]; at 1.2 µM -1% | [11]; at 3.7 µM 12% | [11]; at 11.0 µM 18% | [11]; at 33.0 µM 47% | [12]; at 1.2 µM 30% | [12]; at 3.7 µM 43% | [12]; at 11.0 µM 63% | [12]; at 33.0 µM 68% | [13]; at 1.2 µM 19% | [13]; at 3.7 µM 31% | [13]; at 11.0 µM 55% | [13]; at 33.0 µM 61% | [14]; [16] 33% | [14]; [17] 63% | [15]; at 1.2 µM 58% | [15]; at 3.7 µM 67% | [15]; at 11.0 µM 68%
active: [1]; at 11.0 µM 70% | [1]; at 33.0 µM 83% | [1]; at 100.0 µM 92% | [2]; at 100.0 µM 86% | [4]; at 11.0 µM 72% | [4]; at 33.0 µM 86% | [4]; [17] 78% | [4]; at 50.0 µM 81.2% | [4]; at 100.0 µM 95% | [5]; at 50.0 µM 83.3% | [5]; at 100.0 µM 91% | [6]; at 100.0 µM 97% | [7]; [17] 73% | [7]; at 50.0 µM 78.3% | [8]; at 100.0 µM 78% | [10]; [17] 86% | [10]; at 50.0 µM 78.6% | [10]; at 100.0 µM 90% | [11]; at 100.0 µM 87% | [12]; at 100.0 µM 92% | [13]; at 100.0 µM 89% | [14]; at 50.0 µM 87.8% | [15]; at 33.0 µM 90% | [15]; at 100.0 µM 94%

O=[N+]([O-])/C(C(Cl)=C(Cl)Cl)=C1/OCCS1
inactive: [1]; at 1.2 µM 30% | [2]; at 1.2 µM 4% | [2]; at 3.7 µM 30% | [3]; at 1.2 µM 20% | [3]; at 3.7 µM 37% | [3]; at 11.0 µM 61% | [3]; at 100.0 µM 64% | [4]; at 1.2 µM 19% | [4]; at 3.7 µM 56% | [4]; [16] 16% | [5]; at 1.2 µM 24% | [5]; at 3.7 µM 55% | [5]; [16] 11% | [6]; at 1.2 µM 14% | [6]; at 3.7 µM 39% | [7]; [16] 40% | [8]; at 1.2 µM 15% | [8]; at 3.7 µM 44% | [9]; [16] -2% | [10]; at 1.2 µM 6% | [10]; at 3.7 µM 27% | [10]; [16] -12% | [11]; at 1.2 µM 7% | [11]; at 3.7 µM 32% | [12]; at 1.2 µM 11% | [12]; at 3.7 µM 48% | [13]; at 1.2 µM 42% | [14]; [16] 60%
active: [1]; at 3.7 µM 72% | [1]; at 11.0 µM 97% | [1]; at 33.0 µM 99% | [1]; at 100.0 µM 99% | [2]; at 11.0 µM 94% | [2]; at 33.0 µM 99% | [2]; at 100.0 µM 99% | [3]; at 33.0 µM 77% | [4]; at 11.0 µM 95% | [4]; at 33.0 µM 99% | [4]; [17] 100% | [4]; at 50.0 µM 90.5% | [4]; at 100.0 µM 99% | [5]; at 11.0 µM 97% | [5]; at 33.0 µM 98% | [5]; [17] 100% | [5]; at 50.0 µM 93.6% | [5]; at 100.0 µM 98% | [6]; at 11.0 µM 96% | [6]; at 33.0 µM 99% | [6]; at 100.0 µM 98% | [7]; [17] 100% | [7]; at 50.0 µM 90.6% | [8]; at 11.0 µM 94% | [8]; at 33.0 µM 98% | [8]; at 100.0 µM 99% | [9]; [17] 99% | [9]; at 50.0 µM 91% | [10]; at 11.0 µM 90% | [10]; at 33.0 µM 99% | [10]; [17] 100% | [10]; at 50.0 µM 92.5% | [10]; at 100.0 µM 98% | [11]; at 11.0 µM 95% | [11]; at 33.0 µM 99% | [11]; at 100.0 µM 99% | [12]; at 11.0 µM 97% | [12]; at 33.0 µM 99% | [12]; at 100.0 µM 98% | [13]; at 3.7 µM 78% | [13]; at 11.0 µM 97% | [13]; at 33.0 µM 99% | [13]; at 100.0 µM 99% | [14]; [17] 100% | [14]; at 50.0 µM 86.2% | [15]; at 1.2 µM 86% | [15]; at 3.7 µM 93% | [15]; at 11.0 µM 97% | [15]; at 33.0 µM 99% | [15]; at 100.0 µM 98%

CC1OC(OC2CCCc3c(O)c4c(c(O)c32)C(=O)c2ccccc2C4=O)CC(N)C1O (stereo unspecified)
active: [1]; at 11.0 µM 94% | [1]; at 33.0 µM 98% | [1]; at 100.0 µM 99% | [2]; at 33.0 µM 92% | [2]; at 100.0 µM 99% | [3]; at 11.0 µM 73% | [3]; at 33.0 µM 97% | [3]; at 100.0 µM 98% | [4]; at 11.0 µM 95% | [4]; at 33.0 µM 99% | [4]; [17] 98% | [4]; at 50.0 µM 80.7% | [4]; at 100.0 µM 98% | [5]; at 33.0 µM 82% | [5]; [17] 99% | [5]; at 100.0 µM 99% | [6]; at 33.0 µM 99% | [6]; at 100.0 µM 99% | [7]; [17] 98% | [7]; at 50.0 µM 70.5% | [8]; at 33.0 µM 84% | [8]; at 100.0 µM 98% | [9]; [17] 98% | [10]; at 33.0 µM 89% | [10]; [17] 98% | [10]; at 100.0 µM 98% | [11]; at 33.0 µM 97% | [11]; at 100.0 µM 99%
inactive: [1]; at 1.2 µM 3% | [1]; at 3.7 µM 46% | [2]; at 1.2 µM 1% | [2]; at 3.7 µM 12% | [2]; at 11.0 µM 35% | [3]; at 1.2 µM 10% | [3]; at 3.7 µM 30% | [4]; at 1.2 µM -49% | [4]; at 3.7 µM 41% | [4]; [16] 60% | [5]; at 1.2 µM 0% | [5]; at 3.7 µM -2% | [5]; [16] 8% | [5]; at 11.0 µM 4% | [5]; at 50.0 µM 53% | [6]; at 1.2 µM 2% | [6]; at 3.7 µM 12% | [6]; at 11.0 µM 55% | [7]; [16] 14% | [8]; at 1.2 µM 2% | [8]; at 3.7 µM -1% | [8]; at 11.0 µM 2% | [9]; [16] -3% | [9]; at 50.0 µM 43.9% | [10]; at 1.2 µM -4% | [10]; at 3.7 µM -5% | [10]; [16] 2% | [10]; at 11.0 µM -7% | [10]; at 50.0 µM 52.8% | [11]; at 1.2 µM 4% | [11]; at 3.7 µM 9% | [11]; at 11.0 µM 61%
